Assay results reported in the supplement of paper PMC6555819.

What was measured:
Test in all cases: PBM binding z-score (relative to random genomic background probes); higher = stronger binding; sequences stand for … in GC…GCGATTGACAGCGTAGAATGAAGG
[1] = tested on: RARb homodimer (NR concentration 270 nM)
Method in brief: (§1)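 Ligand-free nuclear receptor dimers were applied to custom Agilent 4×180K protein-binding microarrays whose double-stranded probes carried direct-repeat seeds, single-nucleotide variants, half-site ablations and random human genomic background sequences in 34-nt variable regions. Incubation lasted 1 h. Binding z-scores were computed against the random background probes from regression-normalized fluorescence.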

[2] = tested on: RARg:RXRa (NR concentration 270 nM, RXRa partner concentration 90 nM)
Method in brief: as §1

[3] = tested on: RARg homodimer (NR concentration 270 nM)
Method in brief: as §1

[4] = tested on: RXRa DBDmut IVT, anti-RXR (DBD mutation: RXRa K156A/R161A, NR concentration 90 nM)
Method in brief: as §1

[5] = tested on: RXRa homodimer (NR concentration 180 nM)
Method in brief: as §1

[6] = tested on: THRa:RXRa (NR concentration 90 nM, RXRa partner concentration 90 nM)
Method in brief: as §1

[7] = tested on: THRa homodimer (NR concentration 90 nM)
Method in brief: as §1

[8] = tested on: VDR homodimer (NR concentration 270 nM)
Method in brief: as §1

Sequence	PBM binding z-score [1]	PBM binding z-score [2]	PBM binding z-score [3]	PBM binding z-score [4]	PBM binding z-score [5]	PBM binding z-score [6]	PBM binding z-score [7]	PBM binding z-score [8]
CGAACGCGGGCATGAGTTGATAGCAAATGCCGAT	-0.346	-0.206	0.05	0.305	-0.124	-0.413	-0.72	0.0939
TCTAGTTCGTCAAAGGTCACACACTCGAAATGCG	4.99	6.46	6.31	2.95	6.75	4.64	2.53	3.49
CCTTACGGGTCACTGACAGGTTATAGGATTTGGA	3.52	5.89	4.77	1.67	5.17	2.96	0.251	1.28
GCTAGTTGGTCAGTAAAAGGTCACACATCGGTCG	5.17	5.41	4.73	0.844	5.27	3.54	1.84	1.47
TAGCCTAGGTCTTTCAGGGGCCAGTATAGAAAGC	0.423	0.873	0.295	-0.58	-0.286	0.663	-0.603	-0.407
TCATGTAGGTAAATGCTAGGTGAAAGTCCGATCT	0.541	0.226	0.15	1.26	0.398	1.28	0.741	0.319
CCTACTGGTCCAAAGGTCATTGATTCCAATGCTC	4.86	5.09	4.49	2.23	5.45	3.31	1.49	2.58
AGTCAAAGTTCACTAGATAACGTAAGATTCAGCT	3.55	4.97	5.79	3.76	3.84	1.46	-0.386	3.35
GTACCCAGGTGAATAGGTCGTTGATGAGTAGGCG	1.16	1.5	0.814	-0.431	1.18	1.31	0.537	0.0528
CGTCCAAGATCAGCAGGTCAGTGAAAGCGACGTG	2.09	1.01	1.51	0.253	0.844	1.11	0.018	0.137
CGTCCAAGGTCAGCAGGTCAGTGTAAGCGACGTG	5.08	6.34	6.61	2.55	4.93	4.01	2.46	2.01
TCAAACAGGTGAAGGTAACTCAGGTACGCAGTCG	0.716	0.691	0.597	1.43	1.13	1.44	0.12	0.467
TAGCCTAGGTCATTGGGCCAGTATTGTACGCATC	2.89	3.78	4.05	1.46	2.62	2.88	0.793	1.03
CCTTACGGGTGACTGACAGGTTATAGCATTTGGA	0.601	1.07	0.559	0.115	0.941	0.72	-0.154	-0.209
GCAGACAGGTGAAAGGCAGGTAACTCAGGGTGGC	0.611	0.314	-0.0429	-0.432	0.602	1.23	0.167	-0.284
GCTTGTAGATCAAGGTTAAGTAAGACTAAGCTAA	0.397	0.425	0.177	0.147	0.706	2.36	-0.276	-0.509

Sequence	PBM binding z-score [1]	PBM binding z-score [2]	PBM binding z-score [3]	PBM binding z-score [4]	PBM binding z-score [5]	PBM binding z-score [6]	PBM binding z-score [7]	PBM binding z-score [8]
ATCTCTAGGTAAAGTCCAGTGAAAGATCGATAGA	0.254	0.207	0.536	0.396	-0.0378	0.245	0.0822	0.0331
CGAACGAGGGCATCAGTTGATAGCAAATGCCGAT	0.822	0.928	1.83	2.49	0.686	0.964	-0.293	1.48
CCTAGTTGGTAAGGAGGTCACACACCGGATATGA	3.85	3.75	3.06	0.539	4.06	3.44	2.35	2.37
ATCGAAAGGTCGTGAGGTGAGTCTACAGAAAGGC	3.17	4.64	3.92	1.06	5.19	3.48	1.43	1.09
CCTTACGGGTCACTGACAGGTTAGAGCATTTGGA	3.12	5.7	4.77	1.55	5.51	2.68	0.0773	0.83
TAGCCTAGGTCATTCAGGTGCCAGTATAGAAAGC	2.67	4.44	3.98	1.73	2.97	3.13	1.06	1.66
CCAGCTAGGTCATGGTCAGCTAATCTACAGTATG	3.2	3.81	4.16	1.61	2.86	2.8	1.25	0.247
CGTCCAAGGTCAAGGTCATTGAAAGAGACTCGAA	5.3	7.02	7.64	3.89	7.4	4.39	3.82	5.11
CAAACTAGGTCAAGGTCGAAGTCGGTTTGTGCCA	3.74	4.38	5.12	2.45	3.49	3.55	2.45	2.48
TCATATAAGTAAAAGGTGAAAGTCGGTGTGGTAA	1.85	1.3	0.831	1.85	2.11	1.46	0.55	0.109
TGTCAAAGTTCAACGGTAACGTAAGTATCCACAC	3.79	5.69	6.35	4.26	5.2	1.98	-0.415	3.5
TCTCGGAGTACACGAAAGGTCAGAGCTCGACATC	4.24	3.91	3.72	1.14	3.87	3.02	0.15	0.908
CCTACTGGGCCATCAGGTCATCGATATCAACGTT	2.83	2.31	2.29	0.257	1.58	3.45	3.33	1.24
TTACCAAGGTGAAAGATCGTTGATGCACGCCTTG	0.0757	0.744	0.398	-0.161	1.06	1.42	0.109	-0.339
TCATATAGGTAAACAGGTGCAAGTCCGTAAGTTA	0.278	0.453	0.0324	1.32	1.27	0.672	0.416	1.14
CAAACTAGGTCAAGGTCACAGTCGGTTTGTGCCA	5.15	6.22	6.99	2.66	5.94	4.67	4.75	4.27
